Results reported in PubChem BioAssay (EPA / NIEHS).
“And” between values parts separate entries of the source, which are not always exact repeats. Identical values can stand only once. The source holds several records for some structures; these can differ, active in one and inactive in another. The source made the active and inactive calls. The calls were made as follows: active = hit-call score of the fitted dose curve at least 0.9, where 1 is the maximum; inactive = score below 0.9.

What follows are compounds tested on E-selectin (Homo sapiens) (UniProt P16581) (assay: BSK_LPS_Eselectin: BioMAP Diversity Plus: LPS Assay for Eselectin Biomarker Activity (AID 2283077)). Details: primary human HUVEC with PBMC; actives raise or lower the signal.
Sequence of E-selectin (Homo sapiens) (P16581 whole entry, looked up): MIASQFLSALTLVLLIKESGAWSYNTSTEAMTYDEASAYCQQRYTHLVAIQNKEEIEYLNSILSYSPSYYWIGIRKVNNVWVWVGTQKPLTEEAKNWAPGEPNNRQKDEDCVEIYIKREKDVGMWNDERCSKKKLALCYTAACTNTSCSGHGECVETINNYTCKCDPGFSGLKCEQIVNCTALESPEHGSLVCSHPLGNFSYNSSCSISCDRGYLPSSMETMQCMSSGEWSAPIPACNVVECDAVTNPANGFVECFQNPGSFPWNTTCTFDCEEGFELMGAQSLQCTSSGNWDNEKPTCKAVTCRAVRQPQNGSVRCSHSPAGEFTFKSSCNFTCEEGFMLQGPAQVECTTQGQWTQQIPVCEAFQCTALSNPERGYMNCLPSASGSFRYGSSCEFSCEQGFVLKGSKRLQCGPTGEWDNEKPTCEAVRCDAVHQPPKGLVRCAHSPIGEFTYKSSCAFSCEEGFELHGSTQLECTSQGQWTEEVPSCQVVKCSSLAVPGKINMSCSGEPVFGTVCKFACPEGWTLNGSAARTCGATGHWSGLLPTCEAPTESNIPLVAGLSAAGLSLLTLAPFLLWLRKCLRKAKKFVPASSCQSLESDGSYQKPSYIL
Method: BSK_LPS is a cell-based, multiplexed-readout assay that uses umbilical vein endothelium and peripheral blood mononuclear cells, a human vascular primary cell co-culture, with measurements taken at 24 hours after chemical dosing in a 96-well plate.BSK_LPS_Eselectin is an assay component measured in the BSK_LPS assay. It measures E-selectin antibody related to regulation of gene expression using ELISA technology.Data from the assay component BSK_LPS_Eselectin was analyzed into 1 assay endpoint. This assay endpoint, BSK_LPS_Eselectin, was analyzed with bidirectional fitting relative to DMSO as the negative control and baseline of activity. Using a type of binding reporter, gain or loss-of-signal activity can be used to understand changes in the signaling as they relate to the gene SELE. Furthermore, this assay endpoint can be referred to as a primary readout, because this assay has produced multiple assay endpoints where this one serves a signaling function. To generalize the intended target to other relatable targets, this assay endpoint is annotated to the cell adhesion molecules intended target family, where the subfamily is selectins.
The levels of cell surface (or secreted, indicated by the prefix "s") biomarker endpoints were measured by ELISA. Overt cytotoxicity to cells in confluent adherent cultures (all systems other than the BT system) was assessed by measuring total protein levels using sulforhodamine B (SRB) staining in parallel cultures at the time of biomarker measurements, indicated as SRB endpoints. For proliferation assays for adherent cell types, individual cell types are cultured at sub-confluence and relative cell numbers quantified by SRB staining at time points optimized for each system (48 h: 3C and CASM3C systems; 72 h: BT and HDF3CGF systems; 96 h: SAg system). SRB was performed by staining cells with 0.1% SRB after fixation with 10% TCA and reading wells at 560 nm.Viability and proliferation of PBMC (T cells) was quantified by Alamar Blue reduction for the SAg and BT systems. For PBMC viability (referred to as PBMC Cytotoxicity within the assay endpoint names), cells were plated (75,000/well in a 96-well plate) and then chemical samples added for 1 h before addition of activators, SEB and TSST-1 (20 ng/mL final concentration each). Cells were incubated for 90 h. Then, Alamar Blue (20 uL/well) (Invitrogen, Cat DAL1100) was added for 6 h, and the plates were read with a fluorescence microplate reader at 546/580 nm (excitation/emission). For PBMC proliferation, cells were plated and activated as above but incubated for only 16 h prior to addition of Alamar Blue. Plates were read after 6 h.

SMILES	outcome	AC50
OCC(F)(F)C(F)(F)C(F)(F)F	inactive	–
CC(CCl)OP(=O)(OC(C)CCl)OC(C)CCl (stereo not given)	inactive	–
O=C(O)C(F)(F)C(F)(F)C(F)(F)C(F)(F)C(F)(F)C(F)(F)C(F)(F)C(F)(F)C(F)(F)C(F)(F)C(F)(F)C(F)(F)C(F)(F)F	inactive	–
CCc1ccc(C(c2ccc(CC)cc2)C(Cl)Cl)cc1	inactive	–
CCN(CC)c1ccc2c(C)cc(=O)oc2c1	inactive	–
O[Si](c1ccccc1)(c1ccccc1)c1ccccc1	inactive	–
CCCCC(CC)COP(=O)(O)OCC(CC)CCCC (stereo not given)	inactive	–
O=S(=O)(O)C(F)(F)C(F)(F)C(F)(F)C(F)(F)C(F)(F)C(F)(F)C(F)(F)F	inactive	–
O=C(Cl)C(F)(F)C(F)(F)C(F)(F)C(F)(F)C(F)(F)C(F)(F)C(F)(F)C(F)(F)F	inactive	50.4 µM (active)
O=S(=O)(OCC(F)F)C(F)(F)F	inactive	–
O=S(=O)(OCCOC(F)(F)F)C(F)(F)F	inactive	–
FC(F)(F)C(F)(F)CNCC(F)(F)C(F)(F)F	inactive	–
O=C(O)C(F)(F)C(F)(F)C(F)(F)F	inactive	–
FC(F)(F)C(F)(F)C(F)(F)C(F)(F)C(F)(F)C(F)(F)C(F)(F)Br	inactive	–
O=C(CC(=O)C(F)(F)C(F)(F)F)C(F)(F)F	inactive	–
FC(F)(Br)C(F)(F)C(F)(F)C(F)(F)C(F)(F)C(F)(F)Br	inactive	–
C=CC(=O)OCC(F)(F)C(F)(F)C(F)(F)C(F)(F)C(F)(F)C(F)(F)C(F)(F)F	inactive	–
C=CC(F)(F)C(F)(F)C(F)(F)C(F)(F)C(F)(F)C(F)(F)C(F)(F)C(F)(F)C=C	inactive	–
FC(F)(F)C(F)(F)C(F)(F)C(F)(F)CCI	inactive	–

SMILES	outcome	AC50
CS(C)(=O)=O	inactive	–
C#C[C@]1(O)CC[C@H]2[C@@H]3CCc4cc(OC)ccc4[C@H]3CC[C@@]21C	inactive	–
FC1CC(F)(F)C(F)(F)C1(F)F (stereo not given)	inactive	–
OCCCC(F)(F)C(F)(F)C(F)(F)C(F)(F)C(F)(F)C(F)(F)C(F)(F)F	–	50.6 µM (active) and 43.6 µM (active)
CC(=O)Nc1ccc(N=Nc2cc(C)ccc2O)cc1	inactive	–
O=C(O)C(F)(F)C(F)(F)C(F)(F)C(F)(F)C(F)(F)C(F)(F)C(F)(F)C(F)(F)C(F)(F)C(F)(F)C(F)(F)C(F)(F)F	inactive	–
CO[Si](OC)(c1ccccc1)c1ccccc1	inactive	–
C=CC/C=C/C/C=C/C/C=C/C	inactive	–
CC(C)(C)C(=O)CC(=O)C(F)(F)C(F)(F)C(F)(F)F	inactive	–
NC(=O)C(F)(F)C(F)(F)C(F)(F)C(F)(F)F	inactive	–
O=C(O)C(F)(F)C(F)(F)C(F)(F)C(F)(F)C(F)(F)C(F)(F)C(F)(F)C(F)(F)Cl	inactive	30 µM (active)
FC(F)(F)C(F)(F)C(F)(F)N(C(F)(F)C(F)(F)C(F)(F)F)C(F)(F)C(F)(F)C(F)(F)F	inactive	–
CCCCCCCCCCCCCCCC[N+](C)(C)Cc1ccccc1	–	4.01 µM (active)
OCCCC(F)(F)C(F)(F)C(F)(F)F	inactive	–
CCCCCCC(C)OC(=O)CCCCC(=O)OC(C)CCCCCC (stereo not given)	inactive	–
O=C(O)C(F)(F)C(F)(F)F	inactive	–
FC(F)(I)C(F)(F)C(F)(F)C(F)(F)I	inactive	–
FC(F)(F)C(F)(F)C(F)(F)CI	inactive	–
CCCCNc1ccccc1	inactive	–
